The values that follow come from PubChem BioAssay AID493026 (Johns Hopkins Ion Channel Center, 2011).

The structures appear in SMILES notation. The campaign covered roughly 1,000 compounds. About 150 (15%) were called active.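 The calls were made as follows: active = activity change at least 3 SD of negative controls below their mean in both duplicate wells; inactive = the rest.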 Shown is part of a subset that was picked to be rich in actives.

The test deals with Potassium voltage-gated channel subfamily KQT member 1 (Homo sapiens) (UniProt P51787). The test is described as follows: KCNQ1 thallium flux decrease by hits – cell-based, FluxOR thallium flux, counter-screen for KCNQ2 inhibitor project (AID 493026).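 Also: CHO cells stably transfected with KCNQ1 and depolarized by potassium stimulus.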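 As to activity change, negative = inhibition: peak minus minimum fluorescence over baseline after thallium addition; 0% = vehicle negative control and -100% = blank without thallium stimulus.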 Conditions: KCNQ1-expressing cells, FluxOR thallium flux fluorescence, at 10 µM; hits give low values.
Potassium voltage-gated channel subfamily KQT member 1 (Homo sapiens), sequence (P51787 whole entry, looked up): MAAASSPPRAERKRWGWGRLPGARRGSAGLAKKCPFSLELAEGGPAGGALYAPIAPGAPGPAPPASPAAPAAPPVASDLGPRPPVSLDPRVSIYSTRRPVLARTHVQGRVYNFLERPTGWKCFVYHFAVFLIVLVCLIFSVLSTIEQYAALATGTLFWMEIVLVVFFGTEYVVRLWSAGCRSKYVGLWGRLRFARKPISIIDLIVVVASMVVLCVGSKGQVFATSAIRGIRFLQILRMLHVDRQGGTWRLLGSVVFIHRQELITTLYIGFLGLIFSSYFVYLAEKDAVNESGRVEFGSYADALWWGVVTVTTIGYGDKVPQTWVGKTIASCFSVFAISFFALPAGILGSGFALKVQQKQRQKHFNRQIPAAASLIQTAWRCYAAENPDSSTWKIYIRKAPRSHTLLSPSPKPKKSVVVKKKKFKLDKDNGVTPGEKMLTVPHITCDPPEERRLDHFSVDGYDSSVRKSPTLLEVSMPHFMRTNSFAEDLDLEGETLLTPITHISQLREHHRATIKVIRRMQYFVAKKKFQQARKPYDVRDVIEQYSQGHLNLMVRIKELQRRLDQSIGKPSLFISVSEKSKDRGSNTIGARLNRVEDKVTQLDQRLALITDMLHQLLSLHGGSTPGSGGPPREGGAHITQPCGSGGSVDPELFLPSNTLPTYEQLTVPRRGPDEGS
Take `CN(C)CC1Oc2ccccc2OC1(O)c1ccccc1` (configuration not stated): the activity change, negative = inhibition is -30.5% (active).

Take `O=C(NC(c1ccc(Cl)cc1)P(=O)(Oc1ccccc1)Oc1ccccc1)OCc1ccccc1` (configuration not stated): the activity change, negative = inhibition result was “inactive”.
